A selection: hits, their analogues and other compounds. The true share with any hit is near 9%.
HPGD inh – blocks human HPGD enzyme activity. P15428. purified HPGD, NADH fluorescence kinetic, PGE2 substrate. Potency, µM, for inactives: at the highest dose activity change, negative = inhibition, usual class: inhibitors. 150,000 tested, 4.3% active. AID 894
Target sequence (P15428 whole entry, looked up): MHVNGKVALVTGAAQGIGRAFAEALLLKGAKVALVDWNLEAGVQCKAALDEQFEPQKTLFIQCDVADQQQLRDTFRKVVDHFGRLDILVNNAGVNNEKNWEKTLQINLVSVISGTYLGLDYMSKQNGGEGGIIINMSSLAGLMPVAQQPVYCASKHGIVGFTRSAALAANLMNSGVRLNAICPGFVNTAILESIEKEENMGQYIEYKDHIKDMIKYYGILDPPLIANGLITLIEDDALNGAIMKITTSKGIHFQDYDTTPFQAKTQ
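20 nM HPGD preincubated 15 min at room temperature with compound in 50 mM Tris-HCl pH 8, 0.01% Tween 20. Started with 1 mM NAD+ and 30 uM prostaglandin E2; NADH fluorescence (360/450 nm) read 5 times over 30-s intervals, last minus first.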
IMPase Li inh – IMPase inhibition in cells with lithium potentiation. CHO-M1 cells, IP1 TR-FRET (IP-One), carbachol + lithium. Potency, µM (titrated, usually from 59.4 µM), for inactives: at the top dose activity, negative = IMPase inhibition, actives largely listed as inhibitors. 210,000 tested, 0.35% active. AID 1457; active = well fitted curve in the direction sought with a large enough effect; inconclusive = small, poorly fitted or top-dose-only effect, or another doubt; inactive = no such curve, though single readings can be large; an effect the other way counts as inactive or inconclusive;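 note: IP1 builds up when IMPase is blocked and the TR-FRET signal falls; plate controls were basal vehicle for no effect and high inhibitor control for full effect; nearly all actives have a fitted effect of over 50% in size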
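Test compounds were applied to CHO-M1 cells previously cultured for 16–30 h at 2000 per well. A small lithium amount accompanied them; after 30 min at 37C, IP1 was quantified by TR-FRET.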
ALDH1A1 inh – blocks purified human ALDH1A1 activity | P00352 | Purified ALDH1A1, NADH fluorescence, propionaldehyde substrate | Potency, µM (top dose mostly 75.3 µM), for the others: at the highest dose activity, negative = inhibition, actives largely listed as inhibitors | 220,000 tested, 7.3% active | AID 1030;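 note: plate controls were no enzyme wells and a reference inhibitor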
Target sequence (P00352 whole entry, looked up): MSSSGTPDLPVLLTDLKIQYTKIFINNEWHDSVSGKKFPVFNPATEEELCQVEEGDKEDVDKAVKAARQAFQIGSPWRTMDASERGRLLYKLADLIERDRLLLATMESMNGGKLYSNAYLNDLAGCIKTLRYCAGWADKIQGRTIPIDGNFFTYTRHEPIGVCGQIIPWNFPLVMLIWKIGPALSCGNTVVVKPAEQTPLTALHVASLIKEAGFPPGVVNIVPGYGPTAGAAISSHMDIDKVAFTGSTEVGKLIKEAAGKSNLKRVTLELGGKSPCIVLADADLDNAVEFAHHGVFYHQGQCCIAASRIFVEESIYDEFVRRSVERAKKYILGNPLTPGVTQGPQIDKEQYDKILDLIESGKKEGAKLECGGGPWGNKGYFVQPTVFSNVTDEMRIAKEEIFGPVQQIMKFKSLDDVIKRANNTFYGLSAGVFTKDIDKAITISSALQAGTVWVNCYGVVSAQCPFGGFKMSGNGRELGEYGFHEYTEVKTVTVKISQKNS
LMNA splice mod – modulators of lamin A splicing. HeLa LMNA splicing GFP/RFP minigene ratio, 48 h. Potency, µM (titrated, usually from 46.1 µM), inactives show at the top dose ratio change, negative = inhibition, hits mostly inhibitors. 200,000 tested, 0.01% active; active = well fitted inhibition curve with a large enough effect in the signal ratio, with a control signal flat, not every such curve was filed as active; inconclusive = small, poorly fitted or top-dose-only effect, or effect the other way, or a change in a side signal; the % refers to the signal ratio
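S3 HeLa cells stably expressing lamin A-EGFP splicing minigene plus DsRed2, 600 cells/well, 48 h compound exposure at 37C. Laser-scanning cytometry; analysed as GFP (500-530 nm)/RFP (575-640 nm) total intensity ratio; 0.5% DMSO vehicle.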
KinaseGlo FLuc – Kinase-Glo luciferase inhibition (counter-screen); Q27757; Kinase-Glo luciferase, ATP luminescence, 8 min; Potency, µM (doses to about 38.3 µM), for the others: at the top dose activity change, negative = inhibition, usual class: inhibitors; 200,000 tested, 0.28% active; AID 1379; active = well fitted curve in the direction sought with a large enough effect; inconclusive = small, poorly fitted or top-dose-only effect, or another doubt; inactive = no such curve, though single readings can be large; an effect the other way counts as inactive or inconclusive; note: nearly all actives have a fitted effect of over 60% in size
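Kinase-Glo luciferase light output from ATP and luciferin was measured with 10 uM ATP, within the enzyme's linear range. Buffer: 50 mM imidazole pH 7.2, 50 mM KCl, 7 mM MgCl2, 0.01% Tween 20, 0.05% BSA; luminescence read after 8 min at ambient temperature.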
An asterisk follows results filed as active; ? = inconclusive; · = not tested or not shown; ! = a repeat was not active; [ ] = another dose, or the depositor's remark. Unless noted, calls come from the whole dose curve; as a rule, active = well fitted inhibition curve with a large enough effect (not every such curve was filed as active); inconclusive = small, poorly fitted or top-dose-only effect, or another doubt; inactive = no such curve, though single readings can be large or run the other way. Unless noted, % is set by controls: 0 for no effect and ±100 for the full control effect; potency is the fitted concentration of half-maximal effect.

SMILES	HPGD inh	IMPase Li inh	ALDH1A1 inh	LMNA splice mod	KinaseGlo FLuc
O=C(CSc1nnnn1C1CCCC1)Nc1ccc2c(c1)OCO2	-1%	-2%[38.3 µM]	11µM*	7%	0%
COc1cc(C2NC(=S)NC3=C2CCc2ccccc23)cc(OC)c1OC (stereo not drawn)	-15%	-1%	?	-9%	0%
O=C1NCN(c2ccccc2)C12CCN(c1nnnn1-c1ccccc1)CC2	-6%	-10%[38.3 µM]	22µM*	-10%	1%
NC(N)=NNC(=O)C(=O)O	-6%	-4%	10%[13.5 µM]	·	-5%[7.66 µM]
CCn1c(SCc2ccccc2)nnc1C1CCCCC1	·	·	?	-4%	·
COc1cc(NC(=S)Nc2ccc(N(C)C(C)=O)cc2)cc(OC)c1	·	3%	-7%	8%[46 µM]	-1%
CCOc1ccc(CCNC(=O)COC(=O)c2nc3nc(C)cc(C)n3n2)cc1OCC	-5%	-1%	-2%	-8%	0%
COc1ccc(NC(=O)COC(=O)CCCc2c[nH]c3ccccc23)cc1	-24%	28%[38.3 µM]	8.9µM*	-1%	-4%
O=[N+]([O-])c1ccccc1S(=O)(=O)N1CCN(Cc2cc3c(cc2O)OCO3)CC1	·	15%	1.9µM*	-26%[46 µM]	-2%
CCOc1ccc(S(=O)(=O)NC2CCCCCC2)cc1	·	16%	?	?	-1%
CN(C)c1nc(N/N=C/c2c[nH]c3ccccc23)nc(N2CCOCC2)n1	·	7%	19µM*	·	2%
Cc1ccc(C(=O)c2cnc3ccccc3c2-c2ccccc2)cc1	-15%	8%[38.3 µM]	13µM*	-5%	-2%
CCc1nc(N[C@@H](CC(C)C)C(=O)O)c2oc3ccccc3c2n1	-9%	-1%[38.3 µM]	0.89µM*	7%[0.0737 µM]	-1%
C[N+]1(C)CCC(=C2c3ccccc3CC(=O)c3sccc32)CC1	?	21%[38.3 µM]	7.1µM*	13%	-8%
OCCN1CCN(CC(O)COc2ccc(C34CC5CC(CC(C5)C3)C4)cc2)CC1 (stereo not drawn)	·	20%	-10%	·	-3%
CCCc1nnc(SCC(=O)N2CCCCC2C)n1CCOC (stereo not drawn)	·	7%	-2%	?	3%
O=C(NCc1ccccc1)c1cccc(Br)n1	32µM*	5%	-13%	3%	2%[39.9 µM]
CCOc1ccc(-n2nnnc2SCC(=O)N2CCOCC2)cc1	-6%	1%	-2%	-7%	-3%
NC(=S)n1[nH]c(-c2ccc([N+](=O)[O-])cc2)c(N=Nc2ccccc2[N+](=O)[O-])c1=O	·	7%	?	?	-1%
COc1ccc(-c2nc3scc(CCNS(=O)(=O)c4ccc5c(c4)OCCO5)n3n2)cc1OC	·	·	·	-3%[46 µM]	·
O=C(CCOc1ccccc1)Nc1ccc(S(=O)(=O)N2CCCC2)cc1	-9%	-9%[38.3 µM]	22µM*	-2%	-2%
C[Si](C)(C)C#Cc1ccccc1NC(=S)Nc1ccccc1	?	5%	13µM*	·	-4%
CC(=O)Nc1cccc(C(=O)/C=C/c2ccco2)c1	?	7%[38.3 µM]	10µM*	-13%	-4%
COc1ccc([N+](=O)[O-])cc1NC(=O)CC1SC(=Nc2cccc(C)c2C)N(/N=C/c2cccc(OC)c2OC)C1=O (stereo not drawn)	·	-12%	0%	-13%[46 µM]	-2%
COc1ccc(C(O)c2nc3ccccc3s2)cc1 (stereo not drawn)	-26%	-3%[38.3 µM]	3%	1%	14%
SMILES	HPGD inh	IMPase Li inh	ALDH1A1 inh	LMNA splice mod	KinaseGlo FLuc
C/C(=N\NC(N)=S)C1(C)CCCCC1	3%	-4%	?	-6%	2%
N#Cc1cccc(NC(=O)N2CC3(CCN(C(=O)c4cc(C(F)(F)F)cc(C(F)(F)F)c4)CC3)C2)c1	-5%	2%	-1%	·	0%
COCCCN1C(=O)C(=O)/C(=C(/O)c2ccc(OC(C)C)cc2)C1c1cccnc1 (stereo not drawn)	-17%	11µM*	-2%	1%	0%
CCN(CC)c1ccc(/C=N/N2CCN(Cc3ccccc3)CC2)cc1	·	18%	7.9µM*	21%[46 µM]	0%
COc1ccc(C(=O)Nn2c(SCC(=O)c3ccc(Cl)cc3)nc3ccccc3c2=O)cc1	-14%	-29%[38.3 µM]	?	0%	-21%
N#C/C(=C\c1ccc(-c2ccc(S(=O)(=O)N3CCOCC3)cc2)o1)C(=O)NC1CC1	14µM*	5%	?	-6%	3%
COc1ccc(S(=O)(=O)NCc2ccc(C(=O)N3CCc4ccccc4C3)cc2)cc1	2.8µM*	11%	3%	?	0%
COC(=O)C1CSc2[nH]c(=O)sc2C1c1ccccc1 (stereo not drawn)	-5%	6%[38.3 µM]	32µM*	5%	-1%
COc1cc(OC)cc(C(=O)Nc2nnc3n2CCS3)c1	·	·	·	-6%[46 µM]	·
CC1CCN(S(=O)(=O)c2ccc(NC(=O)CSc3ncccc3C(=O)O)cc2)CC1	14µM*	24%[38.3 µM]	25µM*	0%	26%
Cc1ccsc1C(=O)N/N=C/c1ccc2c(c1)OCO2	?	8%	0%	13%	2µM*
COc1ccc(-n2c3c(cc(C(=O)NNc4ccccc4)c2=O)C(=O)CC(C)(C)C3)cc1	·	9%	?	·	10%
CC(=O)Nc1cccc(NC(=O)CSc2nnc(Cc3cccn3C)n2CCc2ccccc2)c1	·	·	-15%	-1%	·
c1ccc(-c2noc(-c3ccc4c(c3)OCO4)n2)cc1	·	-3%	8%	·	10µM*
Cc1ccc(S(=O)(=O)N2CCN(S(=O)(=O)N3CCCCCC3)CC2)cc1	·	6%	13%	-8%[46 µM]	0%
O=C(O)/C(=C\c1ccccc1Cl)c1ccc(S(=O)(=O)N2CCCCC2)s1	·	·	?	-24%	·
Cc1ccc(NC(=S)Nc2ccc3cn[nH]c3c2)c(C)c1	·	2%	?	7%[46 µM]	-1%
C=CC(=O)OCCCCCCOC(=O)C=C	-4%	-5%	2µM*	·	·
CC(C)N(Cc1nc(-c2ccccc2)no1)C(=O)c1ccc(Br)o1	-15%	34%[38.3 µM]	10µM*	-14%	4%
O=S(=O)(c1ccccc1)N1CCC2(CC1)CN(C(c1ccccc1)c1ccccc1)C2	-10%	23%	-2%	·	2%
CCN(C(=O)COC(=O)CNC(=O)c1ccc(C)c(C)c1)C1CCS(=O)(=O)C1 (stereo not drawn)	-12%	-9%	25µM*	-8%	-5%
N#Cc1cnn(-c2cccc(Cl)c2)c1N	·	1%	1%	·	-2%
O=C(COC(=O)C1(c2ccc(F)cc2)CCCC1)NC1CC1	-2%	45%[38.3 µM]	?	7%	-1%
O=C(C1=COCCO1)N1CCN(C(c2ccccc2)c2ccccc2)CC1	-17%	19%[38.3 µM]	8.9µM*	5%	1%
CCOc1ccc2nc(N3CCCC(C(=O)N4CCN(CC)CC4)C3)sc2c1 (stereo not drawn)	-20%	9%[38.3 µM]	2%	2%	0%
SMILES	HPGD inh	IMPase Li inh	ALDH1A1 inh	LMNA splice mod	KinaseGlo FLuc
O=C(/C=C/c1ccccc1)NNC1=NS(=O)(=O)c2ccccc21	·	5%	3%	21%[46 µM]	-3%
Cc1c(N=Cc2cc(Br)cc(Br)c2O)cccc1C(=O)O	?	?	?	?	-17%
O=C(COC(=O)C1CCN(S(=O)(=O)c2cccs2)CC1)c1cc2ccccc2o1	?	15%[38.3 µM]	16µM*	4%	-6%
COc1cc(C)c(NC(=S)Nc2cccc(Cl)c2)cc1OC	-5%	-5%	?	-13%	2%
CCc1ccccc1Nc1ncnc2c1nc1n2CCCC1	·	·	·	2%[46 µM]	·
CCSc1nnc(NC(=O)c2cc(C)nc3ccccc23)s1	28µM*	-16%[38.3 µM]	-8%	3%	2%
O=C(/C(=C/c1ccccc1)c1ccccc1)N1CCCCC1	0.71µM*	0%[38.3 µM]	4%	-5%[0.0737 µM]	-1%

Source: PubChem
